Compounds without any hit were thinned out: in the full panel of roughly 83,000, 20% have a hit.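 48-hour exposure, single concentration, 96-well plates; percent growth endpoint where 0 means no net growth. Active: below 10.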 Values without a mark were called inactive. Activity calls are given as the source filed them.

For 8 molecules, growth results are on record in PubChem BioAssay (NCI).

What all share (test): NCI-60 one-dose screen, 48 h (100 = growth as untreated, 0 = no growth, -100 = all killed)
In one experiment the test system is NCI-H23 lung. The settings on record: 10 µM unless noted.
The subject of the next experiment is NCI-H226 lung. The settings on record: 10 µM unless noted.
In the next experiment the test system is NCI-H322M lung. The conditions noted are these: 10 µM unless noted.
The test system of another experiment is HOP-62 NSCLC. The settings on record: 10 µM unless noted.
A further experiment relates to NCI-H460 lung. The settings on record: 10 µM unless noted.
A further experiment has as its system HOP-92 NSCLC. The conditions noted are these: 10 µM.
In another experiment the test system is NCI-H522 lung. The settings on record: 10 µM unless noted.
The next experiment concerns A549/ATCC NSCLC. The settings on record: 10 µM unless noted.
In the next experiment the test system is 786-0 renal. The settings on record: 10 µM unless noted.
The subject of the next experiment is COLO 205 colon. The settings on record: 10 µM unless noted.
In another experiment the test system is DU-145 prostate. The settings on record: 10 µM unless noted.
A further experiment deals with K-562 leukemia. The conditions noted are these: 10 µM unless noted.
A further experiment relates to MALME-3M melanoma. The conditions noted are these: 10 µM unless noted.
The subject of the next experiment is MDA-MB-231 breast. The settings on record: 10 µM unless noted.
For the next experiment, the system named is RXF 393 renal. The conditions noted are these: 10 µM unless noted.
A further experiment has as its system SF-268 CNS. The conditions noted are these: 10 µM unless noted.
The test system of another experiment is SF-295 CNS. The settings on record: 10 µM unless noted.
Another experiment relates to SF-539 CNS. The conditions noted are these: 10 µM unless noted.
The subject of the next experiment is UACC-257 melanoma. The conditions noted are these: 10 µM unless noted.

Take `O=C(CSc1nnc(-c2ccc3nc(-c4ccccc4)[nH]c3c2)o1)Nc1ccc(C(=O)/C=C/c2ccccc2)cc1`: the growth was 100% in the experiment on NCI-H23 lung; 106% in the experiment with NCI-H226 lung; 102% with NCI-H322M lung; 104% with HOP-62 NSCLC; 113% in the experiment on NCI-H460 lung; 149% in the experiment with HOP-92 NSCLC. For the same molecule, the growth in the experiment on NCI-H522 lung was 93.4%; in the experiment with A549/ATCC NSCLC it was 106%; with 786-0 renal, 102%; with COLO 205 colon, 110%; with DU-145 prostate, 107%; in the experiment with K-562 leukemia it was 112%. Further, the growth in the experiment on MALME-3M melanoma was 94.5%; with MDA-MB-231 breast, 105%; with RXF 393 renal it was 114%; with SF-268 CNS, 109%; in the experiment with SF-295 CNS, 109%; in the experiment on SF-539 CNS, 96.8%. The growth with UACC-257 melanoma was 103%.
In the case of `CS(=O)(=O)c1ccc(-c2nn(-c3ccccc3)cc2/C=N/NC(=O)c2nc(N)n[nH]2)cc1`, the growth was 96.3% in the experiment with NCI-H23 lung; 101% with NCI-H226 lung; 104% in the experiment on NCI-H322M lung; 103% in the experiment with HOP-62 NSCLC; 83% with NCI-H460 lung; 103% with HOP-92 NSCLC. Moreover, the growth is 94.2% in the experiment on NCI-H522 lung; 97.3% in the experiment on A549/ATCC NSCLC; 96.8% in the experiment on 786-0 renal; 96.3% with COLO 205 colon; 90% in the experiment on DU-145 prostate; 59.4% with K-562 leukemia. Also, the growth was 90% in the experiment with MALME-3M melanoma; 98.4% with MDA-MB-231 breast; 117% with RXF 393 renal; 103% in the experiment on SF-268 CNS; 103% in the experiment on SF-295 CNS; 99.3% with SF-539 CNS. Further, in the experiment with UACC-257 melanoma, the growth is 98.3%.
As for `Cc1ccc(NC(=O)c2ccc(CN3CCN(C)CC3)cc2)cc1Oc1ccc(-c2[nH]nc3ncnc(N)c23)cc1`, the growth in the experiment with NCI-H23 lung was 99.6%; with NCI-H226 lung it was 98.5%; with NCI-H322M lung it was 97.3%; with HOP-62 NSCLC, 104%; in the experiment on NCI-H460 lung it was 110%; in the experiment on HOP-92 NSCLC, 98.3%. Also, the growth is 89.9% with NCI-H522 lung; 98.8% in the experiment with A549/ATCC NSCLC; 63.7% in the experiment on 786-0 renal; 28.1% with COLO 205 colon; 106% in the experiment with DU-145 prostate; 9% (active) in the experiment with K-562 leukemia. For the same molecule, the growth is 68.8% with MALME-3M melanoma; 95.9% in the experiment on MDA-MB-231 breast; 78.3% in the experiment on RXF 393 renal; 89% with SF-268 CNS; 103% in the experiment on SF-295 CNS; 85.9% with SF-539 CNS. Besides, in the experiment with UACC-257 melanoma, the growth was 98.5%.
Regarding `COc1ccc(S(=O)(=O)NCCCNc2nccc(-c3[nH]c(-c4ccccc4)nc3-c3ccc(Cl)c(O)c3)n2)cc1`, the growth was 83.4% in the experiment with NCI-H23 lung; 103% in the experiment on NCI-H226 lung; 96.5% in the experiment with NCI-H322M lung; 91.7% in the experiment with HOP-62 NSCLC; 85.6% with NCI-H460 lung; 114% in the experiment on HOP-92 NSCLC. The growth with NCI-H522 lung is 69.1%; with A549/ATCC NSCLC, 102%; in the experiment on 786-0 renal, 125%; in the experiment on COLO 205 colon, 86.3%; in the experiment on DU-145 prostate, 89.3%; with K-562 leukemia, 55.2%. For the same molecule, the growth with MALME-3M melanoma is -7% (active); with MDA-MB-231 breast, 61.4%; in the experiment on RXF 393 renal, 140%; in the experiment with SF-268 CNS, 92%; in the experiment on SF-295 CNS, 96.4%; in the experiment with SF-539 CNS it was 101%. In addition, the growth in the experiment on UACC-257 melanoma is 23.6%.
As to `Cc1ccc(-n2c(/C=C3\C(=O)Nc4ccccc43)ccc2CO)cc1`, the growth was 80.6% with NCI-H23 lung; 88.2% in the experiment on NCI-H226 lung; 103% in the experiment with NCI-H322M lung; 72.8% in the experiment on HOP-62 NSCLC; 80.3% in the experiment with NCI-H460 lung; 84.5% with HOP-92 NSCLC. In addition, the growth is 73.6% with NCI-H522 lung; 71.3% in the experiment with A549/ATCC NSCLC; 101% in the experiment with 786-0 renal; 91.5% in the experiment on COLO 205 colon; 92.2% in the experiment with DU-145 prostate; 19.2% with K-562 leukemia. The growth is 44% in the experiment with MALME-3M melanoma; 64% in the experiment with MDA-MB-231 breast; 66.1% in the experiment with RXF 393 renal; 89.5% with SF-268 CNS; 69.8% in the experiment on SF-295 CNS; 68.7% in the experiment on SF-539 CNS. In addition, the growth in the experiment on UACC-257 melanoma is 85.8%.
Regarding `COc1cc(OC)c(/C=C/S(=O)(=O)Cc2ccc(OC)c(NC(=O)CCC(=O)NO)c2)c(OC)c1`, the growth with NCI-H23 lung was 16.6%; in the experiment with NCI-H226 lung, 27.2%; in the experiment with NCI-H322M lung it was 47.8%; in the experiment with HOP-62 NSCLC, 25.3%; with NCI-H460 lung, 6.85% (active); with HOP-92 NSCLC, 63.5%. The growth is -6.54% (active) in the experiment on NCI-H522 lung; 24.6% in the experiment on A549/ATCC NSCLC; 28.5% in the experiment on 786-0 renal; -53.6% (active) in the experiment with COLO 205 colon; 14.4% in the experiment with DU-145 prostate; 12.6% in the experiment with K-562 leukemia. For the same molecule, the growth in the experiment on MALME-3M melanoma is 64.1%; in the experiment with MDA-MB-231 breast, 26%; in the experiment on RXF 393 renal it was 6.03% (active); with SF-268 CNS, 30.4%; in the experiment on SF-295 CNS, 8.21% (active); in the experiment on SF-539 CNS it was -4.79% (active). Also, in the experiment on UACC-257 melanoma, the growth is 59.5%.
As for `N#Cc1c(NC(=O)c2cccc(C(F)(F)F)c2F)sc2c1CCC(=O)C2`, the growth was 11% in the experiment on NCI-H23 lung; -23.9% (active) in the experiment with NCI-H226 lung; 35.1% in the experiment on NCI-H322M lung; 19.4% in the experiment with HOP-62 NSCLC; 9.08% (active) in the experiment with NCI-H460 lung; -66.1% (active) with HOP-92 NSCLC. The growth is 3.71% (active) in the experiment with NCI-H522 lung; 12.3% in the experiment with A549/ATCC NSCLC; 14.8% in the experiment with 786-0 renal; -8.77% (active) in the experiment on COLO 205 colon; 24.6% in the experiment on DU-145 prostate; 1.31% (active) with K-562 leukemia. The growth in the experiment on MALME-3M melanoma is -21.6% (active); with MDA-MB-231 breast, -48% (active); with RXF 393 renal, -67.1% (active); in the experiment on SF-268 CNS, 11.2%; with SF-295 CNS, -19.4% (active); in the experiment with SF-539 CNS it was -41.8% (active). For the same molecule, in the experiment with UACC-257 melanoma, the growth was -36.3% (active).
For `O=S(=O)(NCCCNc1nccc(-c2[nH]c(-c3ccccc3)nc2-c2ccc(Cl)c(O)c2)n1)c1cccc(F)c1`, the growth with NCI-H23 lung is 65.5%; in the experiment on NCI-H226 lung, 62.8%; in the experiment on NCI-H322M lung, 87.9%; with HOP-62 NSCLC, 75.2%; in the experiment on NCI-H460 lung it was 55.2%; in the experiment with HOP-92 NSCLC, 85.5%. Further, the growth in the experiment on NCI-H522 lung was 54.2%; in the experiment with A549/ATCC NSCLC it was 65.2%; in the experiment with 786-0 renal, 100%; with COLO 205 colon, 87.9%; in the experiment on DU-145 prostate it was 66.1%; in the experiment with K-562 leukemia it was 35.3%. Further, the growth was 2.24% (active) in the experiment on MALME-3M melanoma; 60.2% in the experiment on MDA-MB-231 breast; 34.1% in the experiment on RXF 393 renal; 74.3% with SF-268 CNS; 47.4% in the experiment on SF-295 CNS; 94.1% in the experiment with SF-539 CNS. In addition, the growth with UACC-257 melanoma was 25.6%.
